Reference: PubChem BioAssay
Calls of active or inactive are those of the source. Unless noted, how the calls were made is not given here.

How the values were obtained:
[1] = A549 cell viability effects, profiling panel, calcein-AM fluorescence, 48 h, basal (AID 1162); settings: higher = more signal; further: test concentration not given here
[2] = adipocyte viability effects, profiling panel, cell-based, 3T3-L1 adipocytes, calcein-AM fluorescence, 48 h, basal (AID 1163); settings: 3T3-L1 adipocytes viability, higher = more signal; further: test concentration not given here
[3] = HepG2 cell viability effects, profiling panel, calcein-AM fluorescence, 48 h, basal (AID 1164); settings: higher = more signal; further: test concentration not given here
[4] = MM1S cell viability effects, profiling panel, calcein-AM fluorescence, 48 h, basal (AID 1165); settings: higher = more signal;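 further: viability of MM1S multiple myeloma cells under basal unstimulated conditions; test concentration not given here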
[5] = basal RPMI8226 viability, no added stimulus, profiling panel, cell-based, calcein-AM fluorescence, 48 h, PK04 Diversity Set (AID 1166); settings: RPMI8226 myeloma viability, higher = more signal;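 further: cells grown under basal conditions without added stimulus; test concentration not given here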
[6] = basal HepG2 mitochondrial membrane potential changes, profiling panel, cell-based, JC-1 fluorescence, 24 h, 100 nL compound (AID 1167); settings: higher = more signal; further: test concentration not given here
[7] = basal 3T3-L1 adipocyte mitochondrial potential changes, profiling panel, cell-based, JC-1 fluorescence, 3T3-L1 adipocytes, 24 h, 100 nL compound (AID 1168); settings: JC-1 mitochondrial fluorescence, higher = more signal, called active from +8 up or from −8 down; further: test concentration not given here
[8] = basal RPMI8226 mitochondrial membrane potential changes, profiling panel, cell-based, JC-1 fluorescence, 24 h, 100 nL compound (AID 1169); settings: RPMI8226 myeloma, JC-1 mitochondrial potential fluorescence, higher = more signal; further: test concentration not given here
[9] = basal MM1S mitochondrial membrane potential changes, profiling panel, cell-based, JC-1 fluorescence, 24 h, 100 nL compound (AID 1170); settings: higher = more signal; further: test concentration not given here
[10] = A549 lung cancer cell viability effects, profiling panel, resazurin fluorescence, 24 h, PK04 Diversity Set (AID 1171); settings: higher = more signal, called active from +8 up or from −8 down; further: test concentration not given here
[11] = HepG2 liver cancer cell viability effects, profiling panel, resazurin fluorescence, 24 h, PK04 Diversity Set (AID 1172); settings: higher = more signal; further: test concentration not given here
[12] = basal S. cerevisiae growth modulation, no modifier, primary screen, OD600, strain BY4716, 24 h, basal condition (AID 1173); settings: OD600, 24 h, higher = more signal, called active from +8 up or from −8 down
[13] = MM1S myeloma cell viability, profiling panel, resazurin fluorescence, basal, 24 h, PK04 Diversity Set (AID 1174); settings: higher = more signal, called active from +8 up or from −8 down;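 further: MM1S multiple myeloma cell line; test concentration not given here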
[14] = target: Dihydroorotate dehydrogenase (quinone), mitochondrial (Plasmodium falciparum (isolate 3D7)) (UniProt Q08210); experiment: PfDHODH enzyme inhibitors, primary screen, biochemical, C-terminal His tag, absorbance 600 nm (AID 1175); settings: DCIP absorbance 600 nm, higher = more signal, called active from +8 up or from −8 down;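 further: recombinant parasite enzyme with a five histidine tag at its C terminus; test concentration not given here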
Chain of Dihydroorotate dehydrogenase (quinone), mitochondrial (Plasmodium falciparum (isolate 3D7)) (Q08210 whole entry, looked up): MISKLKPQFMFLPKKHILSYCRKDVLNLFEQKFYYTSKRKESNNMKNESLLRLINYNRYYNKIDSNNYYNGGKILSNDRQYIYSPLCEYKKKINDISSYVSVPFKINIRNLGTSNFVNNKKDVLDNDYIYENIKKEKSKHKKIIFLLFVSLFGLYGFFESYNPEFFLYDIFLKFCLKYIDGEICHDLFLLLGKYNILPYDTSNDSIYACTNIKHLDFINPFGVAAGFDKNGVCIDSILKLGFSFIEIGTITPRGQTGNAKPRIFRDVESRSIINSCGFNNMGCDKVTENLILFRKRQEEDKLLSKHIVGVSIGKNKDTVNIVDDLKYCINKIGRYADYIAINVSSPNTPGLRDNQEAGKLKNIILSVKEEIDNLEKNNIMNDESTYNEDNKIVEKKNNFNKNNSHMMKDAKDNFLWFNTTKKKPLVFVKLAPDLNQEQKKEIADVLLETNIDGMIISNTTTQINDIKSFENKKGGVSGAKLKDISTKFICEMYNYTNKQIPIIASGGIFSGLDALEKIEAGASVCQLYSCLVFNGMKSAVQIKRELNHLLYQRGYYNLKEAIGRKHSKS

[15] = P. aeruginosa biofilm formation inhibitors, primary screen, strain PAO1, LB-PBS medium, absorbance 600 nm (AID 1176); further: test concentration not given here; settings: P. aeruginosa PAO1 growth/biofilm, A600, 12 h; higher = more signal
[16] = S. cerevisiae RM11-1a growth modifiers, primary screen, strain RM11-1a, OD600, basal, 24 h (AID 1177); settings: OD600, 24 h, higher = more signal, called active from +8 up or from −8 down;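 further: cultures grown under basal conditions with no added stressor; test concentration not given here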
[17] = E. coli acrAB mutant growth effects, primary screen, E. coli filamentation inducers, strain DRC39, OD650, 24 h (AID 1178); settings: higher = more signal, called active from +8 up or from −8 down;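 further: growth measured as culture turbidity by optical density at 650 nm; test concentration not given here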
[18] = E. coli acrAB mutant growth effects, primary screen, E. coli filamentation inducers, strain DRC39, OD650, 48 h (AID 1179);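 further: screen aims at cell division blockers that make cells filament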; settings: E. coli DRC39 delta-acrAB growth, higher = more signal, called active from +8 up or from −8 down
[19] = RPMI8226 myeloma cell viability, profiling panel, resazurin fluorescence, basal, 24 h, PK04 Diversity Set (AID 1180); settings: higher = more signal;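 further: RPMI8826 multiple myeloma cell line at 5000 cells per well; test concentration not given here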
[20] = target: E3 ubiquitin-protein ligase XIAP (Homo sapiens) (UniProt P98170); experiment: XIAP binders, primary screen, biophysical, small-molecule microarray, fluorescence 635 nm (AID 1181); settings: small-molecule microarray binding, higher = more signal;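 further: score merges 667 nm emission and signal to noise over triplicate slides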
Chain of E3 ubiquitin-protein ligase XIAP (Homo sapiens) (P98170 whole entry, looked up): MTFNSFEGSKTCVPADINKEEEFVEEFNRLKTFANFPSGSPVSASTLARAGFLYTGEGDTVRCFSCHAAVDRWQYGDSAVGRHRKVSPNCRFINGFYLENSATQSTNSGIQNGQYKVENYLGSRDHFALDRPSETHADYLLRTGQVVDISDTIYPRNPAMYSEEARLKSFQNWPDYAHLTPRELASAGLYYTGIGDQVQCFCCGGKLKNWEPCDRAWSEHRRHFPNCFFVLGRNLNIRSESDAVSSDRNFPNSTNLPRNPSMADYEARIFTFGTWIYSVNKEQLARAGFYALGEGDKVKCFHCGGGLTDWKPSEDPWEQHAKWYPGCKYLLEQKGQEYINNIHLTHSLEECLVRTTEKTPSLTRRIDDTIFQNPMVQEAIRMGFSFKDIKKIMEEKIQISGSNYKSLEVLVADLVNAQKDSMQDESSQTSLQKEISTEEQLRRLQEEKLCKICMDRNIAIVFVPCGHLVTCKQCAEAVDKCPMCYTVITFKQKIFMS

| Structure (SMILES) | z-score [1] | z-score [2] | z-score [3] | z-score [4] | z-score [5] | z-score [6] | z-score [7] | z-score [8] | z-score [9] | z-score [10] | z-score [11] | z-score [12] | z-score [13] | composite z-score [14] | z-score [15] | z-score [16] | z-score [17] | z-score [18] | z-score [19] | composite z-score [20] |
| --- | --- | --- | --- | --- | --- | --- | --- | --- | --- | --- | --- | --- | --- | --- | --- | --- | --- | --- | --- | --- |
| COC(=O)c1c(CC[C@@H](CO)NC(=O)N[C@H](Cn2cc(C3(O)CCCCC3)nn2)C(C)C)oc(C(C)=O)c1C(=O)OC | -0.233 | 1.36 | -0.134 | -0.722 | 0.0074 | 0.74 | 0.595 (inactive) | 0.355 | -0.202 | -1.06 (inactive) | -0.752 | -3.03 (inactive) | 0.679 (inactive) | -4.51 (inactive) | -0.24 (inactive) | -0.834 (inactive) | 1.4 (inactive) | 0.669 (inactive) | 0.0252 | -0.102 |
| CO[C@H]1O[C@H](CO)[C@@H](OC(=O)Nc2ccc3c(c2)OCO3)[C@H](OC(=O)c2cc3ccccc3[nH]2)[C@H]1OC(=O)c1cc2ccccc2[nH]1 | 0.603 | 0.477 | 0.463 | -1.98 | 1.11 | -2.54 | 1.27 (inactive) | -0.31 | -1.29 | -3.63 (inactive) | -2.92 | -0.237 (inactive) | -3.48 (inactive) | -1.53 (inactive) | 0.69 (inactive) | -0.81 (inactive) | 0.387 (inactive) | 1.42 (inactive) | -3.84 | 0.151 |
| Cn1cccc1C(O)C1C=CC2C(=O)NC(=O)C2N1Nc1ccc(Cl)cc1Cl (stereo not given) | -0.924 | -0.457 | -1.5 | -3.45 | -2.24 | -2.72 | -1.36 (inactive) | -0.929 | 0.234 | -0.299 (inactive) | -1.75 | -3.53 (inactive) | -1.86 (inactive) | 0.121 (inactive) | 1.69 (inactive) | 0.441 (inactive) | -1.09 (inactive) | -1.28 (inactive) | -1.98 | 0.315 |
| O=C1NC(=O)C2C1C=CC(C(O)c1cccc3ccccc13)N2Nc1ccc(Cl)cc1Cl (stereo not given) | -2.6 | -0.132 | -2.76 | -3.71 | -4.17 | -4.07 | -1.1 (inactive) | -0.962 | -0.213 | -0.993 (inactive) | -2.01 | -4.99 (inactive) | -1.66 (inactive) | 0.847 (inactive) | 0.875 (inactive) | 0.981 (inactive) | -0.693 (inactive) | -0.726 (inactive) | -1.84 | 0.351 |
| O=C1O[C@H](c2ccccc2)[C@H](c2ccccc2)N2[C@H]1[C@@H](C(=O)O)[C@]1(C(=O)Nc3ccc(C#CC4=CCCCC4)cc31)[C@H]2c1ccc(O)cc1 | 0.576 | -0.029 | 0.85 | -3.14 | -2.25 | -3.42 | 0.0262 (inactive) | -1.03 | -0.657 | 0.391 (inactive) | -0.176 | -1.73 (inactive) | 0.248 (inactive) | -4.56 (inactive) | 1.42 (inactive) | 0.168 (inactive) | -0.448 (inactive) | -0.174 (inactive) | -0.0705 | 0.0938 |
| CC(CO)N1C(=O)[C@@H]2[C@H]3C(=O)OCC=C[C@H]3OC23C=CCN(CCN2CCOCC2)C(=O)[C@@H]13 (stereo not given in full) | -0.313 | 0.344 | -0.0457 | 0.646 | -0.0704 | -0.382 | 0.126 (inactive) | 0.0907 | 0.12 | -0.147 (inactive) | 0.0843 | 0.0245 (inactive) | -0.622 (inactive) | -0.0564 (inactive) | -0.649 (inactive) | -0.169 (inactive) | -0.55 (inactive) | -0.733 (inactive) | -0.266 | -0.0046 |
| COCCOC(=O)N1C(=O)[C@@]2(c3cc(C#Cc4ccc(OC)cc4)ccc31)[C@H](c1ccccc1OCCO)N1[C@H](c3ccccc3)[C@H](c3ccccc3)OC(=O)[C@H]1[C@@H]2C(=O)N1CCCCCCC1 | 0.161 | 1.62 | 1.19 | -0.248 | -0.584 | 0.591 | 3.46 (inactive) | -0.686 | -1.16 | 0.375 (inactive) | 0.457 | 1.29 (inactive) | 0.0229 (inactive) | -1.26 (inactive) | 3.49 (inactive) | 1.84 (inactive) | -0.398 (inactive) | 0.118 (inactive) | 0.504 | 0.223 |
| O=C1OCCC/C=C\[C@H]2OC34C=CCN(CCN5CCOCC5)C(=O)[C@H]3N(CCCCCCO)C(=O)[C@@H]4C12 (stereo not given in full) | 0.26 | 1.3 | 1.18 | 1.54 | 0.279 | 0.538 | 0.587 (inactive) | 0.0622 | -0.955 | -0.168 (inactive) | 0.287 | -0.549 (inactive) | 0.828 (inactive) | -1.38 (inactive) | 0.0251 (inactive) | -1.06 (inactive) | 0.251 (inactive) | 0.547 (inactive) | 0.56 | 0.122 |
